# Several values for one entry are separate records, joined by “and”; a condition that tells them apart may be missing. Identical values can stand only once. Inconclusive results are not listed. Entries that show only a call come without a potency. The source holds several records for some structures; these can differ, active in one and inactive in another. Activity calls are given as the source filed them. Unless noted, calls come from the whole dose curve; as a rule, active = well fitted curve in the direction sought with a large enough effect in the repeat runs; inconclusive = weak or mixed curves; inactive = no such curve, though single readings can be large; an effect the other way counts as inactive or inconclusive.
# Experiments:
# [1] = qHTS assay to test for compound auto fluorescence at 535 nm (green) in HEK293 cells (AID 720680)
# [2] = qHTS assay to test for compound auto fluorescence at 535 nm (green) in HEK293 cell free culture (AID 720682)
# In short: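 Intrinsic compound fluorescence is measured in culture medium containing 10% FBS, with excitation at 485 nm and detection at 535 nm, referenced to fluorescein.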
# [3] = qHTS assay to test for compound auto fluorescence at 590 nm (red) in HEK293 cell free culture (AID 720683)
# In short: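 Tox21 10K library compounds were pinned into cell-free DMEM with 10% FBS and fluorescence was read at excitation 540 nm. Activity is expressed as Rose Bengal sodium equivalency.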
# [4] = qHTS assay to test for compound auto fluorescence at 590 nm (red) in HepG2 cell free culture (AID 720684)
# In short: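 Measured in medium alone (MEM containing 10% FBS) following pintool addition of compound; emission at 590 nm with 540 nm excitation, referenced to Rose Bengal sodium.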
# [5] = qHTS assay to test for compound auto fluorescence at 460 nm (blue) in HepG2 cell free culture (AID 720685)
# In short: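 Compound (23 nL) or DMSO pinned into cell-free MEM with 10% FBS; blue fluorescence read at 405/460 nm excitation/emission, expressed as auto-fluorescence equivalency to triamterene.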
# [6] = qHTS assay to test for compound auto fluorescence at 535 nm (green) in HepG2 cell free culture (AID 720686)
# [7] = target: Glucocorticoid receptor (Homo sapiens) (UniProt P04150); assay: qHTS assay to identify small molecule agonists of the glucocorticoid receptor (GR) signaling pathway (AID 720691; active = well fitted activation curve with a large enough effect in the signal ratio in the repeat runs, not every such curve was filed as active; the % refers to the signal ratio)
# In short: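 Beta-lactamase reporter activity, read as fluorescence intensity, was measured in GR-bla HeLa cells exposed to compounds for 18 h at 37 C and then loaded with LiveBLAzer B/G FRET substrate for 2 h at room temperature.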
# [8] = qHTS assay to identify small molecule antagonists of the glucocorticoid receptor (GR) signaling pathway - cell viability counter screen (AID 720693); note: nearly all actives have a fitted effect of over 55% in size; note: potency is the fitted concentration of half-maximal effect
# [9] = qHTS assay for identifying genotoxic compounds that show differential cytotoxicity against isogenic chicken DT40 cell lines with known DNA damage response pathways - wild type cell line (AID 743012); note: nearly all actives have a fitted effect of over 60% in size; note: potency is the fitted concentration of half-maximal effect
# In short: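 Quantitative HTS on parental DT40 cells: 40 h compound treatment at 37 C/5% CO2, with viability then determined by CellTiter-Glo luminescence. Values serve as the DNA repair-proficient reference for differential cytotoxicity.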
# [10] = qHTS assay for identifying genotoxic compounds that show differential cytotoxicity against isogenic chicken DT40 cell lines with known DNA damage response pathways - Rev3 mutant cell line (AID 743014); note: nearly all actives have a fitted effect of over 55% in size; note: potency is the fitted concentration of half-maximal effect
# [11] = qHTS assay for identifying genotoxic compounds that show differential cytotoxicity against isogenic chicken DT40 cell lines with known DNA damage response pathways - Rad54/Ku70 mutant cell line (AID 743015); note: nearly all actives have a fitted effect of over 60% in size; note: potency is the fitted concentration of half-maximal effect
# [12] = qHTS assay to identify small molecule antagonists of the androgen receptor (AR) signaling pathway - cell viability counter screen (AID 743033; note: nearly all actives have a fitted effect of over 45% in size)
# [13] = qHTS assay to identify small molecule antagonists of the androgen receptor (AR) signaling pathway using the MDA cell line - cell viability counter screen (AID 743041; note: nearly all actives have a fitted effect of over 45% in size)
# In short: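 Viability counter screen run alongside the AR antagonist reporter: cells seeded 5 h before compound, R1881 added, 16 h incubation at 37C without CO2, fluorescent CellTiter-Fluor signal quantified.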
# [14] = qHTS assay to test for compound auto fluorescence at 460 nm (blue) in HepG2 cells (AID 720687)
# In short: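 Cells (2,000/well in MEM with 10% FBS) attached overnight at 37 C, then were exposed to compound or DMSO for 1 hr at 37 C, 5% CO2. Fluorescence read at Ex/Em 405/460 nm, expressed as triamterene-equivalent signal.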
# [15] = target: Glucocorticoid receptor (Homo sapiens) (UniProt P04150); assay: qHTS assay to identify small molecule antagonists of the glucocorticoid receptor (GR) signaling pathway (AID 720692; active = well fitted inhibition curve with a large enough effect in the signal ratio in the repeat runs, not every such curve was filed as active; the % refers to the signal ratio; note: potency is the fitted concentration of half-maximal effect)
# In short: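 Fluorescence from cleaved LiveBLAzer B/G FRET substrate reports GRE-driven beta-lactamase in HeLa cells; compounds are tested against 5 nM dexamethasone (final) over 18 h at 37 C, substrate incubation 2 h at room temperature.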
# [16] = target: Androgen receptor (Homo sapiens) (UniProt P10275); assay: qHTS assay to identify small molecule agonists of the androgen receptor (AR) signaling pathway (AID 743036; active = well fitted activation curve with a large enough effect in the signal ratio in the repeat runs, with a control signal flat, not every such curve was filed as active; the % refers to the signal ratio)
# In short: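 Agonist activity was scored by beta-lactamase reporter fluorescence in stably transfected HEK293 cells exposed to compounds for 16 h at 37C and 5% CO2. Substrate loading took 2 h at room temperature.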
# [17] = target: Androgen receptor (Homo sapiens) (UniProt P10275); assay: qHTS assay to identify small molecule agonists of the androgen receptor (AR) signaling pathway using the MDA cell line (AID 743040; note: nearly all actives have a fitted effect of over 20% in size)
# In short: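 Luminescence from ONE-Glo, read after 30 min at room temperature, reflects MMTV-driven luciferase in MDA-kb2 cells (AR- and GR-responsive). Treatment lasted 16 h at 37C, 0% CO2.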
# Chain of Glucocorticoid receptor (Homo sapiens) (P04150 whole entry, looked up): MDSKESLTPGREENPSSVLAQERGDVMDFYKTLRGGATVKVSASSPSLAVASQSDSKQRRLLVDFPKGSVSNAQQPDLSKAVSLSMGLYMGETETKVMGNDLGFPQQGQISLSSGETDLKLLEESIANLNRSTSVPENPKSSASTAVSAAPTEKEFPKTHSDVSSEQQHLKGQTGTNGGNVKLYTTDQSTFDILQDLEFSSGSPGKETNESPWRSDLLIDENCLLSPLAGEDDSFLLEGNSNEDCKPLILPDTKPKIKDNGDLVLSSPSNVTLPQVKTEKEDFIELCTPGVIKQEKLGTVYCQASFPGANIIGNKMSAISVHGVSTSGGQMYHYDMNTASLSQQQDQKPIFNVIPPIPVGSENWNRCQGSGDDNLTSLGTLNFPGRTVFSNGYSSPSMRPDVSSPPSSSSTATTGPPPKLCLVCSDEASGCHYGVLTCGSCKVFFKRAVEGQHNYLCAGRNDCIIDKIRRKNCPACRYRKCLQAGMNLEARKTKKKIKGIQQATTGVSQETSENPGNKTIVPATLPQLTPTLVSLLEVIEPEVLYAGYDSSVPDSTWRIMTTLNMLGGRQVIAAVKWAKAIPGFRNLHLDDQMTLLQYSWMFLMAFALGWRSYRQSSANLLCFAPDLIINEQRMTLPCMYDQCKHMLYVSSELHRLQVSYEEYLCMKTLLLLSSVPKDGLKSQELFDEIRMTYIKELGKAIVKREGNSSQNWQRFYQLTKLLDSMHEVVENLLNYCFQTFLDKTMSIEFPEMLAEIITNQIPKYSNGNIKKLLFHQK
# Chain of Androgen receptor (Homo sapiens) (P10275 whole entry, looked up): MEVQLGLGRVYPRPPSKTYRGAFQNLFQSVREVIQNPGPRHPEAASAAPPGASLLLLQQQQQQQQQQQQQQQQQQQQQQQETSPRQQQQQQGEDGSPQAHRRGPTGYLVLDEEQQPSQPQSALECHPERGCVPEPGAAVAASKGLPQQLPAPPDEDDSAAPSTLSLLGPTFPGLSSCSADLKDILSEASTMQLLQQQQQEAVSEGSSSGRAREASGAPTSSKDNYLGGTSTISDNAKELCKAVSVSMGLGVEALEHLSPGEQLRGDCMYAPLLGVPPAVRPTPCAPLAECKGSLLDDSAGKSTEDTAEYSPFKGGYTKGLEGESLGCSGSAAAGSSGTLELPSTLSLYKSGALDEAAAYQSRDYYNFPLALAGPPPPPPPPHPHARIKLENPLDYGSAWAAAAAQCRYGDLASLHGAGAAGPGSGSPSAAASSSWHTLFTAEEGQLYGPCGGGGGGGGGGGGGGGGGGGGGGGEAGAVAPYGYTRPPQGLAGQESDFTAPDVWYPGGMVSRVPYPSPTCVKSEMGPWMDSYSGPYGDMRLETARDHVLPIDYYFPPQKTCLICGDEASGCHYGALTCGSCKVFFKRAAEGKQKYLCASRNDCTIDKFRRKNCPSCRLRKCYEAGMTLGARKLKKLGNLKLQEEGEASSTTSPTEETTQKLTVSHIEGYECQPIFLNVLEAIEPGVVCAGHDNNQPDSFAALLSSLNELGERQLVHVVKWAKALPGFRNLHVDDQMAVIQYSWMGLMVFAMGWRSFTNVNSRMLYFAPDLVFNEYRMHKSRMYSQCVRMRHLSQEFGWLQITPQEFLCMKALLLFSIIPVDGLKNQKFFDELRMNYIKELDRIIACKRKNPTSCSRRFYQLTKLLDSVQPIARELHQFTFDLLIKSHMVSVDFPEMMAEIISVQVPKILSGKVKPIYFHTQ
SMILES,outcome [1],outcome [2],outcome [3],outcome [4],Potency [5],outcome [6],Potency [7],Potency [8],Potency [9],Potency [10],Potency [11],Potency [12],Potency [13],Potency [14],Potency [15],outcome [16],outcome [17]
CC=C(Cl)Cl,inactive,inactive,inactive,inactive,inactive,inactive,inactive,inactive,inactive,inactive,inactive,inactive,inactive,–,–,–,–
O=C(Nc1cccc2c(=O)cc(-c3nn[nH]n3)oc12)c1ccc(OCCCCc2ccccc2)cc1,inactive,–,inactive,inactive,inactive,inactive,–,inactive,inactive,inactive,–,inactive,inactive,inactive,–,–,–
O=C1c2ccccc2C(=O)C1(O)O,inactive,–,inactive,inactive,inactive,inactive,inactive,–,–,24.5 µM (active),27.4 µM (active),–,inactive,inactive,–,–,–
Cc1ccccc1S,inactive,–,inactive,inactive,–,inactive,–,inactive,34.6 µM (active),27.5 µM (active),38.9 µM (active),inactive,–,inactive,–,–,–
Cc1ccc2c(Br)cc(Br)c(O)c2n1,inactive,–,inactive,inactive,inactive,inactive,–,inactive,7.5 µM (active),9.44 µM (active),8.41 µM (active),inactive,–,inactive,23.9 µM (active),–,–
CCCCCC[C@@H](O)C/C=C\CCCCCCCC(=O)O,inactive,inactive,inactive,inactive,inactive,inactive,inactive,–,inactive and 29.8 µM (active),inactive,inactive and 23.7 µM (active) and 48.6 µM (active),inactive,inactive,inactive,inactive,–,–
C=C(C)C(=O)OCCOCCOC(=O)C(=C)C,inactive,inactive,inactive,inactive,inactive,inactive,–,inactive,inactive,inactive,–,inactive,inactive,inactive,–,–,–
O=[N+]([O-])c1ccc(O/N=C/c2cc(Br)c(O)c(Br)c2)c([N+](=O)[O-])c1,inactive,inactive,inactive,inactive,–,inactive,–,inactive,inactive,inactive,inactive,–,inactive,inactive,–,–,–
C=C/C(C)=C/C/C=C(\C)CCC=C(C)C,inactive,inactive,inactive,inactive,inactive,inactive,inactive,inactive,–,61.1 µM (active),48.6 µM (active),inactive,inactive,–,38.9 µM (active),–,–
CCOC(=O)c1ccc(C#Cc2ccc3c(c2)C(C)(C)CCS3)nc1,inactive,inactive,inactive,inactive,–,inactive,inactive,inactive,23.7 µM (active),29.8 µM (active),29.8 µM (active),inactive,–,–,–,–,–
C[C@@H](O[C@H]1OCCN(Cc2n[nH]c(=O)[nH]2)[C@H]1c1ccc(F)cc1)c1cc(C(F)(F)F)cc(C(F)(F)F)c1,inactive,inactive,inactive,inactive,inactive,inactive,–,21.3 µM (active),23.7 µM (active),–,23.7 µM (active),–,–,inactive,–,inactive,inactive
